A number with no mark means an inactive call. Results filed as inconclusive are left out. Activity calls are given as the source filed them. Unless noted, the call rests on the fitted dose curve; in most records, active means well fitted curve in the direction sought with a large enough effect in the repeat runs; inconclusive means weak or mixed curves; inactive means no such curve, though single readings can be large; an effect the other way counts as inactive or inconclusive.

Assay [1] in a line: qHTS assay to identify small molecule agonists of the hypoxia (HIF-1) signaling pathway - cell viability counter screen (AID 1224844; calls by dose curve; further: nearly all actives have a fitted effect of over 50% in size; further: potency means the concentration at half of the fitted maximal effect). A digest of the protocol: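 Multiplexed with the HRE beta-lactamase assay, this viability read used CellTiter-Glo luminescence (30 min, RT) on HRE-bla ME-180 cells treated 17 hrs with compounds in 0.5% dialyzed FBS medium.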
For orientation: In qHTS, concentration-response curves come from the screen itself.

The nature of assay [2]: qHTS assay to identify small molecule agonists of the hypoxia (HIF-1) signaling pathway (AID 1224846; active means well fitted activation curve with a large enough effect in the signal ratio in the repeat runs, not every such curve was filed as active; the % refers to the signal ratio). A digest of the protocol: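 Hypoxia-pathway activation was scored as increased beta-lactamase from an HRE-controlled reporter in ME-180 cells; plated at 2,000 cells per well with 0.5% dialyzed FBS, they were exposed 17 hrs to compounds and then given CCF4-AM.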
A short description of assay [3]: qHTS assay to identify small molecule agonists of H2AX - cell viability counter screen (AID 1224847; calls by dose curve; further: nearly all actives have a fitted effect of over 30% in size; further: potency means the concentration at half of the fitted maximal effect). The procedure, abridged:
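After overnight plating of 1000 CHO-K1 cells per well, a 15-concentration compound series was applied for 3 hr at 37C. Luminescence from CellTiter-Glo, read following 30 min at room temperature, reflected cell viability.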

The nature of assay [4]: qHTS RealTime-Glo MT Cell Viability Assay in HepG2 cells - 24 hour (AID 1224867). Further: nearly all actives have a fitted effect of over 50% in size. Further: potency means the concentration at half of the fitted maximal effect. The procedure, abridged: (§1)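 Real-time, nonlytic viability: 600 HepG2 cells/well mixed with NanoLuc enzyme plus prosubstrate; 5 h settle, compound (DMSO) added by pintool; luminescence monitored over 40 h at 37 C.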
Assay [5] can be described thus: qHTS RealTime-Glo MT Cell Viability Assay in HEK293 cells - 32 hour (AID 1224868). Further: nearly all actives have a fitted effect of over 50% in size. Further: potency means the concentration at half of the fitted maximal effect. A digest of the protocol:
(§2)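 Cells + reagent dispensed (600 cells/well, HEK293) → 5 h at 37 C/5% CO2 → 23 nL compound in DMSO pinned → 40 h at 37 C → luminescence read at 0, 8, 16, 24, 32, 40 h.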

A short description of assay [6]: qHTS RealTime-Glo MT Cell Viability Assay in HepG2 cells - 40 hour (AID 1224870). Further: nearly all actives have a fitted effect of over 50% in size. Further: potency means the concentration at half of the fitted maximal effect. A digest of the protocol:
(§3)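 Real-time viability: cells seeded at 600 per well together with NanoLuc and cell-permeant prosubstrate, compounds added after 5 h incubation. Luminescence tracked at 0, 8, 16, 24, 32 and 40 h of exposure.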

Assay [7] is described as follows: A CellTox Green Cytotoxicity Assay to monitor cytotoxicity in HEK293 cells - 40 hour (AID 1224871). Further: nearly all actives have a fitted effect of over 45% in size. The procedure, abridged:
(§4)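 Seeding of HEK293 cells together with cytotoxicity dye preceded a 5 h incubation at 37 C/5% CO2. Test compounds in DMSO were then added and fluorescence monitored across 40 h.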

Assay [8] in a line: qHTS RealTime-Glo MT Cell Viability Assay in HEK293 cells - 16 hour (AID 1224872). Further: nearly all actives have a fitted effect of over 50% in size. Further: potency means the concentration at half of the fitted maximal effect. A digest of the protocol:
as §2

Assay [9] is described as follows: qHTS RealTime-Glo MT Cell Viability Assay in HepG2 cells - 8 hour (AID 1224873). Further: nearly all actives have a fitted effect of over 55% in size. Further: potency means the concentration at half of the fitted maximal effect. A digest of the protocol:
as §3

A short description of assay [10]: A CellTox Green Cytotoxicity Assay to monitor cytotoxicity in HEK293 cells - 24 hour (AID 1224875). Further: nearly all actives have a fitted effect of over 45% in size. The procedure, abridged: as §4
A short description of assay [11]: A CellTox Green Cytotoxicity Assay to monitor cytotoxicity in HepG2 cells - 16 hour (AID 1224876). Further: nearly all actives have a fitted effect of over 45% in size. A digest of the protocol:
(§5)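 Nonlytic assay: viable cells exclude the dye, so fluorescence scales with cell death. HepG2 at 600 cells/well, compounds added after 5 h, signal read across 40 h.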

Assay [12] in a line: qHTS RealTime-Glo MT Cell Viability Assay in HepG2 cells - 32 hour (AID 1224877). Further: nearly all actives have a fitted effect of over 55% in size. Further: potency means the concentration at half of the fitted maximal effect. A digest of the protocol: as §1
Assay [13] in a line: A CellTox Green Cytotoxicity Assay to monitor cytotoxicity in HepG2 cells - 24 hour (AID 1224878). Further: nearly all actives have a fitted effect of over 45% in size. A digest of the protocol:
as §5

Assay [14] can be described thus: A CellTox Green Cytotoxicity Assay to monitor cytotoxicity in HepG2 cells - 40 hour (AID 1224879). Further: nearly all actives have a fitted effect of over 40% in size. A digest of the protocol:
as §5

A short description of assay [15]: qHTS assay to identify small molecule antagonists of the estrogen related receptor (ERR) signaling pathway from Tox21 library (AID 1224848). Further: nearly all actives have a fitted effect of over 50% in size. Further: potency means the concentration at half of the fitted maximal effect. A digest of the protocol:
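Reading was by luminescence 30 min after ONE-Glo addition. Before that, ERR cells at 2,000 per well had rested 6 h at 37 C/5% CO2 and then received pin-tooled compounds in DMSO for 18 h at 37 C.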

A short description of assay [16]: qHTS assay to identify small molecule agonists of the estrogen related receptor (ERR) signaling pathway from Tox21 library (AID 1224849; calls by dose curve; further: nearly all actives have a fitted effect of over 15% in size). The note with it: ERR reporter cell line, ONE-Glo luciferase, 18 h; at 92.4 µM (top of the series) unless noted. The procedure, abridged: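 Six hours post-seeding at 37 C/5% CO2, ERR cells receive DMSO-solubilised compounds; after 18 h at 37 C, ONE-Glo reagent is applied and luminescence recorded.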

Assay [17] can be described thus: A CellTox Green Cytotoxicity Assay to monitor cytotoxicity in HEK293 cells - 0 hour (AID 1224869). Further: nearly all actives have a fitted effect of over 50% in size. The procedure, abridged: as §4
Assay [18] is described as follows: qHTS assay to identify small molecule agonists of H2AX (AID 1224845; active means well fitted activation curve with a large enough effect in the signal ratio in the repeat runs, not every such curve was filed as active; the % refers to the signal ratio). A digest of the protocol: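 Phospho-H2AX Ser139 measured by HTRF (ex 320 nm; em 665 and 620 nm) after 24 hr antibody incubation. Compounds, 15 concentrations, 0.76% DMSO, were applied to CHO-K1 cells for 3hr at 37C before lysis.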
Assay [19] in a line: qHTS RealTime-Glo MT Cell Viability Assay in HEK293 cells - 40 hour (AID 1224874). Further: nearly all actives have a fitted effect of over 50% in size. Further: potency means the concentration at half of the fitted maximal effect. The note with it: RealTime-Glo luminescence; max response: stronger effect = lower value. A digest of the protocol:
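Tox21 screen in HEK293 using RealTime-Glo MT chemistry, with cells and reagent co-dispensed. Luminescence proportional to viable cell number was captured at intervals during 40 h compound exposure at 37 C.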
On the % scale 0 is the no-effect control and ±100 the full control effect.

As for `COc1ccc(C(=O)c2cccc(O)c2)c(OC)c1`, the Potency result in assay [1], in assay [3], in assay [4], in assay [5], in assay [6] and in assay [7] was “inactive” throughout. Further, the Potency result in assay [8], in assay [9], in assay [10], in assay [11], in [12] and in [13] was “inactive” throughout. For the same compound, in [14], the Potency entry was “inactive”. For the same compound, the compound was classed as inactive in [2].

As to `NC(=O)Nc1ccc(Cl)c(Cl)c1`, the Potency entry in assay [1], in assay [3], in assay [15], in assay [4], in [17] and in assay [6] was “inactive” each time. Moreover, the Potency result in assay [7], in assay [8], in [9], in assay [10], in assay [11] and in assay [12] was “inactive” in each case. The Potency result in [13] was “inactive”. In addition, in [2], the call was inactive. Moreover, in assay [16], the activity change, positive = activation was 4.97%.

As for `CCNC(=O)N1CCN(CCCC(c2ccc(F)cc2)c2ccc(F)cc2)CC1`, the Potency entry in assay [1], in [18], in [3], in assay [4], in assay [17] and in assay [6] was “inactive” in each case. Besides, the Potency result in assay [7], in assay [9], in [11] and in assay [12] was “inactive” throughout. Further, the Potency in [15] was 7.5 µM (active); in [5] it was 16.9 µM (active); in [8], 16.9 µM (active); in assay [19] it was 16.9 µM (active). The activity change, positive = activation in assay [16] is -50.1% [at 42.5 µM].

On to `O=C(c1ccc(O)cc1)c1ccc(Cl)cc1`, for which the Potency result in assay [1], in assay [18], in [4], in assay [17], in assay [6] and in assay [9] was “inactive” throughout. Also, the Potency entry in assay [11], in assay [12], in assay [13] and in [14] was “inactive” in each case. Also, the compound was called inactive in assay [2]. Further, the Potency in assay [8] and in assay [19] was 25.1 µM (active) in each case.

On to `Cc1cc2nc3ccc(=[N+](C)C)cc-3sc2cc1N`, for which the Potency in [1] was 5.35 µM (active); in assay [3], 24.7 µM (active); in assay [15] it was 0.531 µM (active); in [4], 16.9 µM (active); in assay [5], 2.39 µM (active); in [6], 21.3 µM (active). In addition, the Potency in [8] was 2.13 µM (active); in assay [9], 9.52 µM (active); in assay [19], 2.13 µM (active); in [12], 19 µM (active). In addition, the call in assay [2] was inactive. Also, the activity change, positive = activation in assay [16] was -65.1% [at 42.5 µM]. In addition, the Potency result in assay [17], in assay [7], in assay [10], in assay [11], in assay [13] and in assay [14] was “inactive” in each case.

In the case of `O=[N+]([O-])c1cccc(S(=O)(=O)NCCNS(=O)(=O)c2cccc([N+](=O)[O-])c2)c1`, the Potency entry in assay [1], in assay [3], in assay [15], in [4], in assay [5] and in [17] was “inactive” in each case. Also, the Potency result in [6], in [8], in assay [9], in assay [10], in [11] and in assay [12] was “inactive” in each case. In addition, the Potency result in assay [13] is “inactive”. In assay [2], the compound was classed as inactive. Also, the activity change, positive = activation in [16] was -12.7% [at 42.5 µM]. For the same compound, the max response in assay [19] was -6.21%.

As to `Cc1nc2ccccn2c(=O)c1CCN1CCC(C(=O)c2ccc(F)cc2)CC1`, the Potency result in assay [1], in assay [3], in assay [4], in assay [17], in [6] and in assay [7] was “inactive” each time. Besides, the Potency entry in assay [9], in assay [10], in assay [11], in assay [12], in assay [13] and in [14] was “inactive” in each case. Besides, the figures for the Potency in [5], in assay [8] and in [19] were 7.56 µM (active), 4.77 µM (active) and 8.49 µM (active), respectively.

The values above are taken from PubChem BioAssay (Tox21).
